Measured values from PubChem BioAssay AID686979 (National Center for Advancing Translational Sciences (NCATS), 2013).
Several values for one entry are separate records, joined by “and”; a condition that tells them apart may be missing. Identical values can stand only once. The whole screen tested about 420,000 compounds, of which about 50,000 (12%) were called active. Not shown: some 26% with an inconclusive outcome. Calls follow the shape of the dose curve; as a rule, active = well fitted inhibition curve with a large enough effect; inconclusive = small, poorly fitted or top-dose-only effect; inactive = flat fitted curve, though single readings scatter. What follows is part of a selection rich in actives, with near analogues and random picks from the rest. Where a call stands in place of a potency, no number is given. Where a SMILES comes first, the peptide text is derived from it. [ ]: non-standard residue; d: D form. The star is where a group is joined. ξ: configuration not given here. Cbz = O=C(OCc1ccccc1)*; ξL = CC(C)CC(N)C(=O)O; ξP = O=C(O)C1CCCN1
Potency is read from the fitted curve at half-maximal effect.

Assay: qHTS for Inhibitors of human tyrosyl-DNA phosphodiesterase 1 (TDP1): qHTS in cells in presence of CPT; also: nearly all actives have a fitted effect of over 55% in size
Settings: chicken DT40 Tdp1-/-;hTDP1 cells + 20 nM CPT, ATP luminescence, 48 h; series mostly up to 46.2 µM
Method in brief: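 Cell growth measured by CellTiter-Glo luminescence after a minimum 48 h, 37 C compound exposure with 20 nM CPT in Tdp1-knockout DT40 cells stably expressing hTDP1, seeded 400/well; qHTS titration format.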
With `O=C(CSc1nnc(N2CCOCC2)n1-c1cccc(F)c1)N1CCN(c2ccccn2)CC1` the Potency was “inactive”.
For `Cc1ccc(C)c(Oc2c(C(F)(F)F)oc3c(CN4CCN(C)CC4)c(O)ccc3c2=O)c1`, the Potency was 23.1 µM (active).
For `O=C(C1CCC1)N1CCN(S(=O)(=O)c2ccc([N+](=O)[O-])cc2)CC1`, the Potency was “inactive”.
For `CC(=O)N(CC(O)CO)c1c(I)c(C(=O)NCC(O)CO)c(I)c(C(=O)NCC(O)CO)c1I` (configuration not stated), the Potency was “inactive”.
For `Cc1ccc(S(=O)(=O)Nc2nc(N)n(-c3ccccc3)n2)cc1`, the Potency was “inactive”.
With `CCOc1ccc(-n2c(SCC(=O)Nc3cc(C(=O)O)ccc3Cl)nc3ccccc3c2=O)cc1` the Potency was “inactive”.
With `COc1cc([N+](=O)[O-])cc([N+](=O)[O-])c1NC(=O)N1CCOCC1` the Potency was “inactive”.
For `O=C(NCCc1ccccc1)C(=O)NCC1OCCN1S(=O)(=O)c1cccs1` (configuration not stated), the Potency was “inactive”.
With `CCOC(=O)c1sc(NC(=O)/C=C/c2ccc(C(C)C)cc2)c(C(=O)OCC)c1C` the Potency was “inactive”.
With `Cc1ccc2[nH]c(=O)c(CC(=O)O)c(-c3ccccc3)c2c1` the Potency was “inactive”.
With `COc1ccc(CCNC(=O)c2ccc(CSCc3ccc(C)cc3)o2)cc1OC` the Potency was 14.6 µM (active).
In the case of `O=C(CCc1ccccc1)NNc1ccc(F)cc1`, the Potency was “inactive”.
In the case of `COc1ccc(CCNc2ncnc3nc[nH]c23)cc1OC`, the Potency was 18.4 µM (active).
With `O=C(O)C(c1cccs1)C1(O)CCCCC1` (configuration not stated) the Potency was “inactive”.
For `O=C1c2cccnc2C(=O)N1Cc1cccs1`, the Potency was “inactive”.
With `COC(=O)c1c(C)cc(O)c(C)c1O` the Potency was “inactive”.
In the case of `COc1cc(CN2CCC(n3nccc3NC(=O)CCCc3ccccc3)CC2)ccc1O`, the Potency was “inactive”.
With `CN(Cc1ccc2nsnc2c1)Cc1nc(Cc2cccc(F)c2)no1` the Potency was “inactive”.
With `Cc1c(Cl)cccc1NC(=O)C(=O)NCCc1csc2nc(-c3ccccc3F)nn12` the Potency was 18.4 µM (active).
With `CCOc1ccc(CCNC(=O)COC(=O)c2ccc(C)c(S(=O)(=O)N3CCOCC3)c2)cc1OCC` the Potency was “inactive”.
For `CC1Cc2ccccc2N1CC(=O)Nc1ccc(S(N)(=O)=O)cc1` (configuration not stated), the Potency was “inactive”.
With `COc1cc(/C=N/O)cc(Br)c1OCc1cccc(Cl)c1` the Potency was “inactive”.
With `CC(C)Cc1nnc(N)s1` the Potency was “inactive”.
With `Cc1ccc(C)c(NC(=O)CSc2nc3c(oc4ccccc43)c(=O)n2-c2ccccc2)c1` the Potency was 14.6 µM (active).
With `CCC1CCCCN1S(=O)(=O)Cc1ccccc1Cl` (configuration not stated) the Potency was “inactive”.
With `CC[C@H](C)C(=O)N[C@H]1CCCN1C(=O)/C=C/c1ccccc1` the Potency was “inactive”.
With `N#CCc1ccc(OC(=O)c2cccnc2)cc1` the Potency was “inactive”.
For `CCCc1cc(=O)[nH]c(SCC(=O)N2CCN(S(=O)(=O)c3ccc(C)cc3C)CC2)n1`, the Potency was “inactive”.
With `CCOc1ccccc1-n1c(SCC(=O)NCc2ccco2)nnc1-c1ccncc1` the Potency was “inactive”.
For `Cc1cccnc1NC(=O)c1cccc(S(=O)(=O)N2CCN(c3ccc(F)cc3)CC2)c1`, the Potency was 18.4 µM (active).
In the case of `Cc1nn(C)c(Cl)c1CN1CCC(Oc2ccc(C(=O)N3CCCC3)cc2)CC1`, the Potency was “inactive”.
In the case of `Cc1ccc(C(C)C)c(OCCSc2nc3ccccc3n2CC(=O)O)c1`, the Potency was “inactive”.
For `Cc1ccc(C)c(NC(=O)COC(=O)CSc2ccccc2)c1`, the Potency was “inactive”.
For `O=C(Nc1ccc(OC(F)(F)F)cc1)c1cc2c(=O)n3ccccc3nc2s1`, the Potency was “inactive”.
For `CCOC(=O)c1cnc(Nc2nc3ccccc3o2)nc1CSC(=S)N1CCCCC1`, the Potency was 0.146 µM (active).
In the case of `CCOc1ccc(OCC(=O)Nc2c3c(nn2C(C)(C)C)CS(=O)(=O)C3)cc1`, the Potency was “inactive”.
For `Cc1ccc(NC(=O)CCCn2c(=O)c3cccn3c3ccccc32)cc1Cl`, the Potency was “inactive”.
For `COC(=O)c1scc(-c2ccc(C)cc2)c1S(=O)(=O)Nc1cc(Cl)c(OC)cc1OC`, the Potency was 13 µM (active).
For `O=C1C(=O)N(CC2COc3ccccc3O2)c2ccccc21` (configuration not stated), the Potency was 1.64 µM (active).
With `CC(C)(C)C(=O)CSc1ccc(S(=O)(=O)N2CCCC2)cn1` the Potency was “inactive”.
In the case of `COCCCNC(=O)Cn1cc(/C=C(\C#N)C(=O)N2CCN(c3ccccc3)CC2)c2ccccc21`, the Potency was “inactive”.
In the case of `Cc1ccc(O/C=C2\OC(=O)c3ccccc32)cc1`, the Potency was “inactive”.
With `Nc1nc(SCC(=O)NNc2c(Cl)cc(Cl)cc2Cl)n[nH]1` the Potency was “inactive”.
For `N#Cc1ccc(-c2cccs2)nc1SCc1ccc(Br)cc1`, the Potency was “inactive”.
With `COc1ccc(F)cc1C(=O)C1CCCN(C(=O)CCc2ccccn2)C1` (configuration not stated) the Potency was 16.4 µM (active).
In the case of `C[C@H](NC(=O)C1CC(=O)N(c2ccc3c(c2)OCO3)C1)C(=O)NCc1ccco1` (some centres not stated), the Potency was “inactive”.
In the case of `CCOC1=C2[C@H]([C@H]3C(=O)N(c4ccccc4)C(=O)[C@H]3C1)[C@@H](c1ccccc1)N(S(=O)(=O)c1ccc(C)cc1)[C@H]2c1ccccc1`, the Potency was “inactive”.
In the case of `CC1(C)CC(=O)C(CC(=O)N2CCC(Cc3ccccc3)CC2)C(=O)C1`, the Potency was “inactive”.
For `COc1cccc(CNC(=O)CCCC(=O)Nc2cccc([N+](=O)[O-])c2)c1`, the Potency was “inactive”.
With `c1ccc(C2c3[nH]c4ccccc4c3CCN2Cc2cccn2-c2cccnc2)nc1` (configuration not stated) the Potency was “inactive”.
In the case of `Cc1cccc(S(=O)(=O)c2cn(Cc3ccccc3)c3cc(N4CCOCC4)c(F)cc3c2=O)c1`, the Potency was 6.51 µM (active).
In the case of `COc1ccc(CCNS(=O)(=O)c2cc3c(cc2C)NC(=O)CO3)cc1OC`, the Potency was “inactive”.
In the case of `CCCc1[nH]nc2c1C(c1ccc(Br)s1)C(C#N)=C(N)O2` (configuration not stated), the Potency was 6.51 µM (active).
For `Cc1ccc(NC(=O)c2ccccn2)cc1S(=O)(=O)N1CCOCC1`, the Potency was “inactive”.
For `CN(C(=O)c1ccccn1)c1nnc(-c2ccccn2)s1`, the Potency was “inactive”.
With `COc1cc(C(=O)OCC(=O)NC23CC4CC(CC(C4)C2)C3)cc(OC)c1OC` the Potency was 29.1 µM (active).
For `Cc1ccc(SC(CC(=O)c2ccc(C(C)(C)C)cc2)C(=O)O)cc1` (configuration not stated), the Potency was 3.66 µM (active).
For `COc1ccccc1N(CC(=O)Nc1ccccc1C(=O)N1CCCC1)S(C)(=O)=O`, the Potency was “inactive”.
In the case of `C[C@@H]1CN(Cc2ccc3c(c2)CN(Cc2ccc(Oc4ncccn4)cc2)CCO3)C[C@H](C)O1`, the activity change, negative = growth inhibition was -11.8% [at 9.04 µM] (inactive).
For `O=C(CSc1ccccn1)N1CCN(S(=O)(=O)c2ccc(Cl)cc2)CC1`, the Potency was “inactive”.
In the case of `Cc1ccc(NC(=O)CN(C)C(=O)COC(=O)c2nccnc2N)cc1`, the Potency was “inactive”.
In the case of `O=C(CC1C(=O)NCCN1CC(c1ccccc1)c1ccccc1)NCCc1cn[nH]c1` (configuration not stated), the Potency was “inactive”.
In the case of `CC1(C(=O)NCc2ccc3c(c2)OCO3)CCN1C(=O)Cc1cccs1` (configuration not stated), the Potency was “inactive”.
With `COC(=O)c1ccc(C)c(NC(=O)C2CC(=O)N(C3CCCC(C)C3C)C2)c1` (configuration not stated) the Potency was “inactive”.
For `Cc1cc(C)c(S(=O)(=O)N2CCC(C(=O)OCc3c(C)noc3C)CC2)c(C)c1`, the Potency was “inactive”.
In the case of `CC(C)CC(NC(=O)C1CCCN1C(=O)[C@@H](C)NC(=O)OCc1ccccc1)C(=O)NCC(N)=O` (some centres not stated) (Cbz-[dA][ξP][ξL]G-NH2), the Potency was “inactive”.
For `O=C(c1cccc(Cn2cccn2)c1)N1CCOc2c(cc(-c3csc4ccccc34)cc2OC2CCOC2)C1` (configuration not stated), the Potency was 18.4 µM (active).
For `COc1ccc(CCNC(=S)N2CCN(S(=O)(=O)c3ccc(Cl)cc3)CC2)cc1`, the Potency was “inactive”.
In the case of `O=C(N[C@@H](Cc1c[nH]c2ccccc12)C(=O)O)OCC1c2ccccc2-c2ccccc21`, the Potency was “inactive”.
With `COc1ccc([N+](=O)[O-])cc1N(CC(O)CN(CC(C)C)CC(C)C)S(=O)(=O)c1ccc(C)cc1` (configuration not stated) the Potency was 25.9 µM (active).
With `O=C(COc1ccc([N+](=O)[O-])cc1)Nc1cccc(C(=O)Nc2ccccc2C(=O)O)c1` the Potency was “inactive”.
With `O=C(CCN1CCCCC1)Nc1ccc(F)c(F)c1` the Potency was “inactive”.
With `CCN1C(=NCc2ccc(OC)cc2)N[C@@H](CCc2ccccc2)[C@H](C(=O)NCc2ccc(OC)cc2)[C@H]1C` the Potency was 18.4 µM (active).
With `COc1cccc(CNS(=O)(=O)c2ccc3c(c2)CC(C)N3C(=O)C2CCC2)c1` (configuration not stated) the Potency was 5.8 µM (active) and 7.31 µM (active).
For `O=C(O)C1=CCCN(CCON=C(c2ccccc2)c2ccccc2)C1`, the Potency was “inactive”.
For `S=C(NCCc1ccccc1)N1CCCCC1`, the Potency was “inactive”.
In the case of `CCSc1nnc(NC(=O)c2ccc(C)cc2)s1`, the Potency was “inactive”.
For `Cc1cccc(OCC(=O)NCC(=O)N/N=C/c2ccc(N(C)C)cc2)c1`, the Potency was “inactive”.
In the case of `Cn1c(SCC(=O)Nc2nccs2)nnc1-c1cccnc1`, the Potency was “inactive”.
For `CCOC(=O)C1(C)CCCN(C(=O)c2ccc(N(C)C)cc2)C1` (configuration not stated), the Potency was “inactive”.
For `O=C1NC[C@@H](c2ccccc2)OC(=O)[C@H](Cc2ccc(F)cc2)CC/C=C/C[C@H]1CC(=O)N(CCO)Cc1ccccc1`, the Potency was 16.4 µM (active).
With `CCC(=O)Nc1ccc2c(c1)nc(CCN1CCN(C)CC1)n2C` the Potency was “inactive”.
With `c1ccc(CC2CCN(c3nc4ccccc4n4cnnc34)CC2)cc1` the Potency was “inactive”.
For `O=C(NC1CC(=O)N(c2ccc(F)cc2)C1)c1cccs1` (configuration not stated), the Potency was “inactive”.
For `O=C(c1cn2ccccc2n1)N1CCc2c([nH]c3ccccc23)C1c1ccccn1` (configuration not stated), the Potency was “inactive”.
With `COc1ccccc1C(=O)N(C1=NC(C)CS1)c1ccc(Cl)cc1` (configuration not stated) the Potency was “inactive”.
For `CC(=O)c1c(C)[nH]c(C(=O)OCC(=O)Nc2sc3c(c2C#N)CCCC3)c1C`, the Potency was 16.4 µM (active).
In the case of `O=C(COC(=O)c1ccc(O)cc1O)c1ccc2c(c1)OCCO2`, the Potency was “inactive”.
For `COc1ccc(CCNC(=O)C(=O)NCC2OCCN2S(=O)(=O)c2ccc(F)cc2)cc1OC` (configuration not stated), the Potency was “inactive”.
In the case of `CC(C)OC(=O)C(C#N)c1nc2ccccc2nc1N1CCN(Cc2ccccc2)CC1` (configuration not stated), the Potency was 23.1 µM (active).
With `COc1ccc(N2CCN(C(=O)CNC(=O)c3ccc(Br)o3)CC2)cc1` the Potency was “inactive”.
For `COc1ccccc1NC(=O)c1ccc2nc(N3C(=O)CCC3=O)sc2c1`, the Potency was “inactive”.
For `O=C1NC(O)CCN1C1CC(O)C(CO)O1` (configuration not stated), the Potency was “inactive”.
For `Cc1cc(NC(=O)C(C)N2C(=O)c3ccccc3S2(=O)=O)no1` (configuration not stated), the Potency was “inactive”.
With `COc1ccc(-c2csc(Cc3nc(O)cs3)n2)cc1` the Potency was 18.4 µM (active).
With `COc1c(N2CCN(C(=S)Nc3ccccc3F)C(C)C2)c(F)cc2c(=O)c(C(=O)O)cn(C3CC3)c12` (configuration not stated) the Potency was “inactive”.
With `Cc1ccc(SCCC(=O)NC(C(C)C)C(C)C)cc1` the Potency was “inactive”.
For `CN(c1ccccn1)c1ncnc2[nH]ncc12`, the Potency was “inactive”.
In the case of `O=C(Cn1cc(C(F)(F)F)ccc1=O)Nc1ccc2c(c1)OCCO2`, the Potency was “inactive”.
For `CC(OC(=O)/C=C/c1ccccc1)C(=O)NC1CCCCC1C` (configuration not stated), the Potency was “inactive”.
For `CN(c1ccccc1)S(=O)(=O)c1ccc(Cl)c(C(=O)OCC(=O)N2CCOCC2)c1`, the Potency was “inactive”.
With `Cc1cccc(C)c1NC(=O)CS(=O)CC(=O)N1CCN(c2ccccc2)CC1` (configuration not stated) the Potency was “inactive”.
